High-throughput results deposited in PubChem by National Center for Advancing Translational Sciences (NCATS).
In the library only some 3.2% were active in any assay of this set; here they are far more common.
PNC assembly inh = inhibitors of perinucleolar compartment assembly; PC3M PTB-GFP, PNC prevalence imaging, 16 h; active compounds read low; activity change (PNC), negative = inhibition, % at 10 µM; hit rate 3.1% among 140,000; AID 2417;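 active = readout at or below -70, meaning at least 70% loss of cells showing the perinucleolar compartment, a nuclear body marking cancer cells; inconclusive = readout between -30 and a set limit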;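 note: plate controls were DMSO wells for no effect and camptothecin positive control wells for full effect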
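Read-out is percentage of cells bearing a perinucleolar compartment, from automated 20x imaging of fixed, Hoechst-stained PC3M PTB-GFP cells. Cells were seeded 4 h, then exposed 16 h to compound (23 nl of library stock) in duplicate plates.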
ALOX15B inhib = inhibitors of human 15-lipoxygenase 2 (ALOX15B); hit rate 0.56% among 110,000; Potency, µM (top dose mostly 57.1 µM), for the others: top-dose activity change, negative = inhibition, most hits filed as inhibitors; purified 15hLO-2, xylenol orange hydroperoxide absorbance; O15296; AID 881; note: potency is the fitted concentration of half-maximal effect; nearly all actives have a fitted effect of over 60% in size
Target sequence (O15296 whole entry, looked up): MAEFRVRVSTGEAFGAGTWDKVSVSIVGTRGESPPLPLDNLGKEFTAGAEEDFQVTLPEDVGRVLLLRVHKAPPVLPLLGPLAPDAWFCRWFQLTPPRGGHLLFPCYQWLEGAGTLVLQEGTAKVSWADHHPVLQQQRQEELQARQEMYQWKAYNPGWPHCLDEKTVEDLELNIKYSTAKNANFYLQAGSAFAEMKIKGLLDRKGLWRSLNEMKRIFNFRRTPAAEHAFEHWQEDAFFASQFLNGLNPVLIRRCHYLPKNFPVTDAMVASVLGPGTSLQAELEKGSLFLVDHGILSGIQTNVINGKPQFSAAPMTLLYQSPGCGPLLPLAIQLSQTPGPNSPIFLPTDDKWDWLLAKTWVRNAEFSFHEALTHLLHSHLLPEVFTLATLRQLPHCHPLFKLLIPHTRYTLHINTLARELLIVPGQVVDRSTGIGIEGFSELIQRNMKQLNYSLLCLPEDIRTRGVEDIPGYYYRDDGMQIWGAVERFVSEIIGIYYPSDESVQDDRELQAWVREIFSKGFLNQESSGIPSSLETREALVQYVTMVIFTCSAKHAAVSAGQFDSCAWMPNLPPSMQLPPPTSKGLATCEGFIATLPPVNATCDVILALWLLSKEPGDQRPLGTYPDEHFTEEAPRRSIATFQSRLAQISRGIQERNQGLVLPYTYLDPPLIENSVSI
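Purified human 15hLO-2 (50 nM) preincubated 15 min with compound, then 45 uM arachidonic acid for 90 min at RT in 25 mM Hepes pH 7.5, 0.01% Triton X-100. Hydroperoxide detected by Fe-xylenol orange; 573/405 nm absorbance ratio.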
12-hLO inh = 12-hLO (ALOX12) enzyme inhibition; hit rate 0.12% among 150,000; AID 1452; P18054; Potency, µM (titrated, usually from 57.1 µM), for inactives: at the top dose activity change, negative = inhibition, actives largely listed as inhibitors; purified 12-hLO, xylenol orange hydroperoxide absorbance; note: potency is the fitted concentration of half-maximal effect; nearly all actives have a fitted effect of over 55% in size
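Lipoxygenase turnover measured by absorbance at 573 and 405 nm after Fe-XO development. Human 12hLO 150 nM, arachidonate 40 uM, pH 7.0 Hepes buffer with detergent; 15 min compound preincubation, 30 min reaction.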
* marks the source's active call; other numbers are inactive results; u = inconclusive; x = no result shown; [ ] = remark or other dose. Unless noted, calls come from the whole dose curve; as a rule, active = well fitted curve in the direction sought with a large enough effect; inconclusive = small, poorly fitted or top-dose-only effect, or another doubt; inactive = no such curve, though single readings can be large; an effect the other way counts as inactive or inconclusive. Unless noted, % is set by controls: 0 for no effect and ±100 for the full control effect.

SMILES	PNC assembly inh	ALOX15B inhib	12-hLO inh
Cc1ccc(S(=O)(=O)NC2CCCCC2)cc1	x	-1%	0%
COc1ccc(-c2cc(C(=O)Nc3cc(C)nn3-c3ccccc3)no2)cc1	19	-22%	0%
Cc1nc(-c2cccc(NS(C)(=O)=O)c2)cs1	u	-1%	3%
CC1(C)Oc2ccccc2OC1(O)c1ccc2ccccc2n1 (stereo unspecified)	-113*	x	-1%
COc1ccc(C2C(C(=O)O)CCC(=O)N2c2ccc(OC)cc2)cc1 (stereo unspecified)	-17	1%	10%
CCOc1cc(C2C(C(=O)OC)=C(C)N=C3SC(C)C(=O)N32)ccc1OC(C)=O (stereo unspecified)	-18	3%	-2%
CN(C)c1ccc(-c2ccncc2)cc1	-18	2%	-15%
Cc1ccc(C(=O)COC(=O)c2cnccn2)cc1	-102*	-8%	2%
Cc1ccc(S(=O)(=O)N(C)Cc2cc3ccccc3[nH]c2=O)cc1	-99*	-2%	-24%
COCCNC(=O)c1c[nH]c2cc(OC)c(OC)cc2c1=O	u	1%	4%
Cc1ccc(S(=O)(=O)Nc2nc(C)c(NC(=O)Nc3ccc(Cl)cc3Cl)s2)cc1	u	u	7.1µM*
O=C(Cc1c(C(=O)O)[nH]c2ccc(Cl)cc12)Nc1ccc2c(c1)OCCO2	16	-8%	-3%
COc1ccccc1-c1cc(C(=O)N/N=C/C=C/c2ccccc2[N+](=O)[O-])c2ccccc2n1	0	-6%	0%
CC1CCCN(C(=S)Nc2ccc3nc4n(c(=O)c3c2)CCCCC4)C1 (stereo unspecified)	-119*	x	-1%
COC1=CC(C)C2CC3OC(=O)CC4C(C)=C(OC)C(=O)C([C@]2(C)C1=O)[C@]34C (stereo partly specified)	x	-5%	4%
O=C(c1cc(NC(=O)C23CC4CC(CC(C4)C2)C3)cc(NC(=O)C23CC4CC(CC(C4)C2)C3)c1)N1CCCCC1	-97*	x	7%
COc1ccccc1/C=C/C(=O)N1CCOCC1	51	1%	3%
O=C(N/N=C/C=C/c1ccccc1[N+](=O)[O-])c1cc(-c2cccnc2)nc2ccccc12	-84*	x	4%
COc1ccc(N(CC(O)Cn2cnc3ccccc32)S(=O)(=O)c2ccc(C)cc2)cc1 (stereo unspecified)	-15	x	-2%
N/N=C(\c1ccccc1)C12CN3CN(CN(C3)C1)C2	u	x	-9%
Cc1ccc2c(c1)C=CC(C#N)N2C(=O)c1ccccc1 (stereo unspecified)	-88*	x	1%
CC[n+]1c(S(=O)(=O)[O-])ccc2ccc(C)cc21	1	4%	-8%
Cc1noc(C)c1-c1nc(N(C)Cc2ccco2)c2ccccc2n1	x	17%	x
CN1CCN(C2=Cc3ccccc3Sc3cc(F)c(Cl)cc32)CC1	-6	x	-9%
O=C1NC2(CCCc3ccccc32)C(=O)N1Cc1nnc(-c2ccccc2Br)o1 (stereo unspecified)	-83*	-4%	-7%
SMILES	PNC assembly inh	ALOX15B inhib	12-hLO inh
Cc1ccc(C(=O)N2CCN(c3ccccc3)CC2)cc1C	-107*	-8%	-1%
COC(=O)C1=C(C(=O)OC)[C@@H]2Nc3ccccc3[C@@]23C[C@@H](C(=O)OC)N(S(=O)(=O)c2ccc4c(c2)OCCN4C)C3=N1	x	x	3%[11.4 µM]
CC(C)(CO)[C@H](O)C(=O)NCCCO	x	3%[25.6 µM]	-3%[25.6 µM]
Cc1ccc(S(=O)(=O)Nc2ccc(O)c(C(=O)O)c2)c(C)c1	x	x	-10%
CC(NC(=O)Cn1cnc([N+](=O)[O-])n1)c1ccccc1 (stereo unspecified)	22	-8%	2%
Cc1cc(C)cc(Oc2ccccc2/C=C\C(=O)O)c1	-86*	-5%	3%
CCc1nc2ccccc2n1CC(C)C(=O)O (stereo unspecified)	-100*	x	-3%
Cc1cc(Nc2ccccc2C(=O)O)nc2nc3ccccc3c(=O)n12	-90*	3%	-1%
CNc1ncnc2ccc(-c3ccc4c(c3)OCO4)cc12	x	-5%	x
CN1[C@@H]2CC[C@H]1CC(OC(=O)[C@@H](CO)c1ccccc1)C2 (stereo partly specified)	x	4%[25.6 µM]	-1%[25.6 µM]
Cc1ccc(C(=O)NNC(=O)c2cccc(S(=O)(=O)N3CCN(c4ccccc4)CC3)c2)cc1	u	x	-4%
COc1cc(NC(=O)COC(=O)Cc2ccc(-c3ccccc3)cc2)cc(OC)c1	-102*	x	-3%
S=C(Nc1ccc2snnc2c1)N1CCN(c2ccccn2)CC1	5	-6%	0%
Cc1ccc2ccc(C(Nc3ccccn3)c3ccccc3)c(O)c2n1 (stereo unspecified)	-82*	55%	-21%
Cc1ccc2[nH]c(C)c(CCNC(=O)C3CCCCC3C(=O)OCC(F)(F)F)c2c1 (stereo unspecified)	u	x	-6%
NNc1nc(-c2ccccc2)cc(-c2ccccc2O)n1	-106*	-17%	-6%
O=c1cnc2cnc(Nc3ccccc3)nc2n1C1CC1	x	-10%	x
Cc1ccc2c(c1)-c1c(ssc1=S)C(C)(C)N2C(=O)CSC1=NCCS1	u	u	-21%
CC(=O)c1c(C)nc2cc(Cl)ccc2c1N	-95*	5%	1%
CCc1nc(SCC(=O)N2c3ccccc3CC2C)c2c(C)c(C)sc2n1 (stereo unspecified)	u	-2%	5%
COc1cccc(Nc2ncc3nc(C)c(=O)n(-c4ccccc4)c3n2)c1	x	2%	x
COc1cc(C2NC(C(=O)O)Cc3c2[nH]c2ccccc32)cc(OC)c1OC (stereo unspecified)	u	8%	0%
COCCNc1nc(C)nc2c1nc(-c1ccccc1)n2CC1CCN(C)CC1	x	16%	0%
Cn1c(SCc2ccccc2)nnc1-c1ccc2c(c1)OCO2	-15	-4%	-4%
CCN1CCN(C(=S)Nc2cccc([N+](=O)[O-])c2)CC1	u	x	6%
SMILES	PNC assembly inh	ALOX15B inhib	12-hLO inh
COc1cc(C(c2c(C)[nH][nH]c2=O)c2c(C)[nH][nH]c2=O)ccc1OS(=O)(=O)c1ccccc1	11	32%	-3%
CC1(C)Cc2cccc(OCC(=O)N3CCN(S(=O)(=O)c4ccccc4F)CC3)c2O1	-94*	1%	-9%
Cc1occc(=O)c1OC(=O)Nc1ccc(Cl)c(Cl)c1	-113*	x	-9%
CC(=O)c1ccc(-c2cccc(-c3cc(=O)oc4ccc(C(C)(C)C)cc34)c2)cc1	x	7%[0.0915 µM]	1%[0.00818 µM]
CC(C)(C)OC(=O)N[C@H](Cc1ccccc1)C(=O)N1CCC(C(=O)O)CC1	-83*	5%	-4%
CCOc1ccc(NC(=O)C2CCCN(S(=O)(=O)c3cccc4nsnc34)C2)cc1 (stereo unspecified)	11	-13%	2%
CN(Cc1ccco1)c1ncncc1-c1ccccc1Cl	x	6%	x
CCCc1nnc(SCC(=O)N2C(C)CCCC2C)n1CC1CCCO1 (stereo unspecified)	4	-3%	-2%
CC(C)C1=CC2=CCC3[C@@](C)(CCC[C@@]3(C)C(=O)O)C2CC1 (stereo partly specified)	x	-1%	-1%
CCCCC(C=O)CC (stereo unspecified)	x	-1%	-1%
O=C(c1ccc(S(=O)(=O)c2ccccc2Cl)c([N+](=O)[O-])c1)N1CCCCCC1	-105*	x	-6%
